We go through 21 molecules from PubChem BioAssay (NCI).

“And” between values parts separate entries of the source, which are not always exact repeats. Identical values can stand only once. Compounds without any hit were thinned out: in the full panel of roughly 79,000, 15% have a hit. Unmarked numbers belong to inactive results. The source made the active and inactive calls. Cut-off read from the data, not from the text of the source: active = growth inhibition above about 70%; inactive = the rest.

The nature of experiment [1]: NCI Yeast Anticancer Drug Screen. Data for the rad50 strain (AID 155).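 Note: 0% = growth of vehicle-only cultures of the same strain.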 The conditions noted are these: S. cerevisiae rad50 strain growth inhibition; at 50.0 µM; active compounds read high. An outline of the steps: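 Cells are treated with compound, grown, and their growth is then scored against vehicle-only cultures of the same repair-deficient yeast strain.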
A short description of experiment [2]: NCI Yeast Anticancer Drug Screen. Data for the mec2-1 strain (AID 157). As to conditions: S. cerevisiae mec2-1 strain, at 50.0 µM, active compounds read high. An outline of the steps:
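Yeast mec2-1 mutant treated with compound. Readout: growth inhibition vs vehicle controls.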

Experiment [3] is described as follows: NCI Yeast Anticancer Drug Screen. Data for the sgs1 mgt1 strain (AID 161).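 Note: 0% = growth of cultures given vehicle only.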 As to conditions: S. cerevisiae sgs1 mgt1 strain, at 50.0 µM, active compounds read high. An outline of the steps: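 Genetically altered yeast, compound exposure, growth inhibition relative to vehicle.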
Experiment [4] is described as follows: NCI Yeast Anticancer Drug Screen. Data for the cln2 rad14 strain (AID 165).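 Note: 0% = growth equal to vehicle treated cultures.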 As to conditions: S. cerevisiae cln2 rad14 strain, at 50.0 µM, active compounds read high. An outline of the steps: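 cln2 rad14 yeast strain; compound exposure; growth inhibition read vs vehicle controls.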
Experiment [5] can be described thus: NCI Yeast Anticancer Drug Screen. Data for the bub3 strain (AID 167). The conditions noted are these: S. cerevisiae bub3 mutant strain, at 50.0 µM, active compounds read high. The gist of the method:
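Part of a panel of yeast mutants defective in DNA damage repair or cell cycle regulation. Each strain is grown with compound, and inhibition is calculated relative to solvent-treated cultures.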

Experiment [6] can be described thus: NCI Yeast Anticancer Drug Screen. Data for the mlh1 rad18 strain (AID 175). As to conditions: S. cerevisiae mlh1 rad18 strain growth inhibition; at 50.0 µM; active compounds read high. An outline of the steps:
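Yeast w/ defined DNA-repair lesions; compound exposure; growth vs vehicle controls → % inhibition.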

As to `CC(=O)Nc1ccc(C(=O)O)cc1`, the growth inhibition in experiment [1] is 5.05%; in experiment [2], -1%; in experiment [3], 0.1%; in experiment [4], 33%; in experiment [5], 0.15%; in experiment [6], 1.8%.

For the molecule `Cc1ccc(NP(=S)(Nc2ccc(C)cc2C)Nc2ccc(C)cc2C)c(C)c1`, the growth inhibition was 18.3% in experiment [1]; -1.6% in experiment [2]; -3.1% in experiment [3]; 17.9% in experiment [4]; 2.7% in experiment [5]; 9.55% in experiment [6].

In the case of `CC(C)(C)C1=CC(=C(P(=O)(O)O)P(=O)(O)O)C=C(C(C)(C)C)C1=O`, the growth inhibition in experiment [1] is -32.6%; in experiment [2], -12.7%; in experiment [3], -49.5%; in experiment [4], -21.9%; in experiment [5], -47.8%; in experiment [6] it was -34.5%.

For the molecule `O=C1NN(c2ccccc2)C(=O)C1c1ccccc1` (stereo unspecified), the growth inhibition in experiment [1] is 24.2%; in experiment [2], 28.8%; in experiment [3], 17.4%; in experiment [4] it was 9.75%; in experiment [5] it was -5.9%; in experiment [6], 41.5%.

For `O=C(SCC(NSc1ccccc1[N+](=O)[O-])C(=O)O)c1ccccc1` (stereo unspecified), the growth inhibition in experiment [1] is 88.5% (active); in experiment [2], 56.6%; in experiment [3], 75.4% (active); in experiment [4], 8.45%; in experiment [5], 6.5%; in experiment [6], 47.9%.

Consider `CN1C[C@H]2[C@@H](C1=O)[C@H](c1ccccc1)ON2C`, for which the growth inhibition is -16.4% in experiment [1]; -55.2% in experiment [2]; -34% in experiment [3]; 13.6% in experiment [4]; 5.85% in experiment [5]; -1.85% in experiment [6].

For `CCOP(=S)(OCC)N(C)C(=O)Oc1cccc(C(C)C)c1`, the growth inhibition in experiment [1] is 0.95%; in experiment [2], -1.05%; in experiment [3], 8.95%; in experiment [4], -6.1%; in experiment [5], -20.4%; in experiment [6], 12.2%.

Take `Cc1cc(S(=O)(=O)[O-])ccc1-n1nc(C)[c-](N=Nc2cc(S(=O)(=O)[O-])ccc2C(=O)[O-])c1=O.[Cr+3].[Na+].[OH-]` (stereo unspecified): the growth inhibition in experiment [1] is -19.4%; in experiment [2], -30.5%; in experiment [3], -11.6%; in experiment [4], -35.4%; in experiment [5], -16.3%; in experiment [6] it was -17.1%.

Turning to `CCOC(CNCc1cccnc1)OCC`, the growth inhibition in experiment [1] is -20.7%; in experiment [2], -10.6%; in experiment [3] it was -23.6%; in experiment [4], 5.9%; in experiment [5], -13.7%; in experiment [6] it was -17.3%.

`O=C(NC(Cc1ccccc1)C(=O)N(CCCl)CCCl)c1ccccc1` (stereo unspecified): the growth inhibition in experiment [1] was -5.15%; in experiment [2], -17.5%; in experiment [3] it was 16.7%; in experiment [4], 4.1%; in experiment [5], -13.7%; in experiment [6] it was 23.4%.

As for `N#Cc1cccc([N+](=O)[O-])c1`, the growth inhibition in experiment [1] is -17.7%; in experiment [2] it was 0.3%; in experiment [3], -26.6%; in experiment [4], 30.8%; in experiment [5] it was -9.7%; in experiment [6], -18.9%.

With `[Cl][Pt+2][Cl].c1ccc(CC2CC[N-]CC2)cc1.c1ccc(CC2CC[N-]CC2)cc1`, the growth inhibition in experiment [1] is -11.6%; in experiment [2], 1.1%; in experiment [3], 1.3%; in experiment [4], 2.35%; in experiment [5] it was 9.3%; in experiment [6] it was -3.6%.

Turning to `CCCCC[N+]1=Cc2cc(O)c(O)cc2CC1`, the growth inhibition in experiment [1] was -11.1%; in experiment [2] it was -5.7%; in experiment [3], 1.75%; in experiment [4] it was -24.9%; in experiment [5] it was -12.4%; in experiment [6] it was -21.7%.

On to `CCCCc1ccc(N=C(N)N)cc1`, for which the growth inhibition is 25.6% in experiment [1]; 9.35% in experiment [2]; 19.4% in experiment [3]; 8.3% in experiment [4]; 12.2% in experiment [5]; -1.95% in experiment [6].

Turning to `C=CC(=O)NCNC(=O)C=C`, the growth inhibition in experiment [1] is 21.9% and 5.15%; in experiment [2], 19.3% and 1.85%; in experiment [3] it was 8.75% and -4.05%; in experiment [4], 10.6% and 4.3%; in experiment [5], 5.25% and -11.3%; in experiment [6], -15.8% and -2.9%.

For `NC(P(=O)(O)O)P(=O)(O)O`, the growth inhibition in experiment [1] is 4.15%; in experiment [2], -1.2%; in experiment [3], 16.7%; in experiment [4] it was 15.3%; in experiment [5], 18.4%; in experiment [6] it was 7.1%.

With `COC[C@]12CN(C=O)[C@H]3C4[C@H](OC)[C@H]1C3([C@@H](OC)C[C@H]2O)[C@@H]1C[C@@]2(O)[C@H](OC(=O)c3ccccc3)[C@@H]1[C@]4(OC(C)=O)[C@@H](O)[C@@H]2OC`, the growth inhibition in experiment [1] is 9.45%; in experiment [2], 14.4%; in experiment [3], -13.8%; in experiment [4], -2.2%; in experiment [5], 0.2%; in experiment [6], 25.6%.

For `NC(CNC(=O)CBr)C(=O)O` (stereo unspecified), the growth inhibition in experiment [1] is 6.9%; in experiment [2] it was 18.1%; in experiment [3], -3.25%; in experiment [4], 8.9%; in experiment [5], -4.1%; in experiment [6] it was -35.2%.

Regarding `CC1([N+](=O)[O-])COP(=O)(NCC2CCCO2)OC1` (stereo unspecified), the growth inhibition in experiment [1] is 4.8%; in experiment [2], -23.9%; in experiment [3], -2.9%; in experiment [4], -4.1%; in experiment [5] it was 0.35%; in experiment [6] it was 3.95%.

For `COc1cc(CC[N+](C)(C)C)cc(OC)c1OC`, the growth inhibition was 4.95% in experiment [1]; 6.1% in experiment [2]; 7.85% in experiment [3]; 25.2% in experiment [4]; 9.5% in experiment [5]; 34.7% in experiment [6].

Regarding `CCOC(=O)C1C(=O)CN2CCc3c([nH]c4ccccc34)C12C(=O)OCC` (stereo unspecified), the growth inhibition in experiment [1] was 21.2%; in experiment [2], 15.3%; in experiment [3], 31.6%; in experiment [4] it was 15.6%; in experiment [5] it was 1.95%; in experiment [6] it was 24.4%.
